Assay results taken from PubChem BioAssay (Tox21).
Inconclusive results are not listed. The source made the active and inactive calls. Unless noted, calls follow the shape of the dose curve; as a rule, active = well fitted curve in the direction sought with a large enough effect in the repeat runs; inconclusive = weak or mixed curves; inactive = no such curve, though single readings can be large; an effect the other way counts as inactive or inconclusive.

Experiments:
[1] = biological target: Estrogen receptor beta (Homo sapiens) (UniProt Q92731); experiment: qHTS assay to identify small molecule agonists of the estrogen receptor beta (ER-beta) signaling pathway (AID 1259377; active = well fitted activation curve with a large enough effect in the signal ratio in the repeat runs, not every such curve was filed as active; the % refers to the signal ratio)
Estrogen receptor beta (Homo sapiens), sequence (Q92731 whole entry, looked up): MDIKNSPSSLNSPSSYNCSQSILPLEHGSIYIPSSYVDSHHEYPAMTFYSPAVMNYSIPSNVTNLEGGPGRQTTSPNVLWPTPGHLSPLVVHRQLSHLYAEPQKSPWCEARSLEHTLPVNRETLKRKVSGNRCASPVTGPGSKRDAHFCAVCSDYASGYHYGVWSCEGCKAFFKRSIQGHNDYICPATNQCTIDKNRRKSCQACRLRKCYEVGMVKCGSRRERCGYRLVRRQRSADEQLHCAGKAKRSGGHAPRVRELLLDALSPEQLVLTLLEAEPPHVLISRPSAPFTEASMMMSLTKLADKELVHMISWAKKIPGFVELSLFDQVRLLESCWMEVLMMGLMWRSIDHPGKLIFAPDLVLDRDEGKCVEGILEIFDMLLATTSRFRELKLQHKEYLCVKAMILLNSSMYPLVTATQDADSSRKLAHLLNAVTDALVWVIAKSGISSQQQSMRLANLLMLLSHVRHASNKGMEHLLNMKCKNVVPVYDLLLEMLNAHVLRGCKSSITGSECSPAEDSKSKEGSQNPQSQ
Method in brief: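 Screening used GripTite ER-beta-UAS-bla cells held in 2% charcoal-stripped FBS medium. After overnight (16 hr) compound incubation at 37C, beta-lactamase activity was detected with a FRET substrate by fluorescence.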

[2] = biological target: Estrogen receptor beta (Homo sapiens) (UniProt Q92731); experiment: qHTS assay to identify small molecule antagonists of the estrogen receptor beta (ER-beta) signaling pathway (AID 1259378; active = well fitted inhibition curve with a large enough effect in the signal ratio in the repeat runs, not every such curve was filed as active; the % refers to the signal ratio)
Method in brief: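 ER-beta-UAS-bla HEK293T cells in 2% charcoal-stripped FBS medium treated with compound plus 1nM final 17-beta-estradiol for 16 hr at 37C. Beta-lactamase reporter read by FRET substrate fluorescence after 2 hours at room temperature.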

[3] = qHTS assay to identify small molecule agonists of the androgen receptor (AR) signaling pathway in the presence of an antagonist - cell viability counter screen (AID 1259379);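 also: MDA-kb2 human breast cancer cells carrying an MMTV luciferase reporter; series mostly up to about 92 µM; nearly all actives have a fitted effect of over 25% in size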
Method in brief: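 Seed MDA-kb2 at 3,000 cells/well; incubate 5 hr, 37C, 0% CO2. Add nilutamide to 3.0uM final, then pin compounds at 15 concentrations. Incubate 16 hr. Add CellTiter-Fluor at 15 hr, read fluorescence after 1 hr.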

[4] = qHTS assay to identify small molecule agonists of the estrogen receptor beta (ER-beta) signaling pathway - cell viability counter screen (AID 1259380); also: nearly all actives have a fitted effect of over 30% in size
Method in brief: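 CellTiter-Glo read, 30 min RT, same wells as bla assay; cells ER-beta-UAS-bla HEK293T; 16 hr compound, 37C; medium 2% charcoal-stripped FBS.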

[5] = qHTS assay to identify small molecule antagonists of the estrogen receptor beta (ER-beta) signaling pathway - cell viability counter screen (AID 1259382); also: series mostly up to about 92 µM; nearly all actives have a fitted effect of over 55% in size
Method in brief: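 In this multiplexed counter screen, cells were seeded at 2,000 per well in medium with 2% charcoal-stripped FBS and incubated 6 hr before compound and 1nM final E2 were added. Sixteen hours later, ATP-based luminescence reported viability.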

[6] = qHTS assay to identify small molecule agonists or antagonists of the thyroid stimulating hormone receptor (TSHR) signaling pathway - wild type cell line counter screen (AID 1259384; calls by dose curve)
Method in brief: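 Wild-type Hek293 cells, 800/well, 18 h at 37C, then compound with Ro20-1724 for 30 min RT. cAMP by HTRF (cAMP-d2/anti-cAMP cryptate), 1 h RT, fluorescence read. 15 concentrations, triplicates.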

[7] = biological target: Thyrotropin receptor (Homo sapiens) (UniProt P16473); experiment: qHTS assay to identify small molecule antagonists of the thyroid stimulating hormone receptor (TSHR) signaling pathway (AID 1259385; calls by dose curve; also: nearly all actives have a fitted effect of over 20% in size)
Thyrotropin receptor (Homo sapiens), sequence (P16473 whole entry, looked up): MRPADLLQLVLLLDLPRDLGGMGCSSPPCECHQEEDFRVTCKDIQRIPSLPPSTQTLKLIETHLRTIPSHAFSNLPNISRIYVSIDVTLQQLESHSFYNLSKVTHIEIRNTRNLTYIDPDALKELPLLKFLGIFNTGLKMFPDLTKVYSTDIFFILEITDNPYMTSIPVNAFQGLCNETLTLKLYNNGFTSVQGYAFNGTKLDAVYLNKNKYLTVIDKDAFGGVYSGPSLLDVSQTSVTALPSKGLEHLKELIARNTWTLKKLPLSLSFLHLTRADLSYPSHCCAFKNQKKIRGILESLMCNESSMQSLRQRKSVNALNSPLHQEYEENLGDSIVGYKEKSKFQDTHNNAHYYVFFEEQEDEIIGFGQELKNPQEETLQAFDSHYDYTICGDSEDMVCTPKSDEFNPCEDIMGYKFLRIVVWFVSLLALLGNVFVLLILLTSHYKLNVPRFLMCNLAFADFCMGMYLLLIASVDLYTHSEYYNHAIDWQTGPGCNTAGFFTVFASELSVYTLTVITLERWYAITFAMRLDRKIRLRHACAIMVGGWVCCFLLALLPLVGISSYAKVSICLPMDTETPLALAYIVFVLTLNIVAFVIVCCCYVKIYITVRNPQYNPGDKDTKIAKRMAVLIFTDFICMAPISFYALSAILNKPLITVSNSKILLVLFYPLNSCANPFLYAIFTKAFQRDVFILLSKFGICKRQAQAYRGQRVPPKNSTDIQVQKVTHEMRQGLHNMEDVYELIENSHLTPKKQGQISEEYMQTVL
Method in brief: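 TSHR-HEK293 cells (800/well) plated 18 h, then compounds with Ro20-1724 and TSH at 1.5 ng/mL final, 30 min at room temperature. cAMP quantified by HTRF (cAMP-d2/anti-cAMP-cryptate, 1 h); 15 concentrations in triplicate.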

[8] = qHTS assay to identify small molecule agonists of the estrogen receptor alpha (ER-alpha) signaling pathway in the presence of an antagonist - cell viability counter screen (AID 1259386);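 also: series mostly up to about 92 µM; cells exposed to compounds for 22 h at 37 °C before the viability read; nearly all actives have a fitted effect of over 30% in size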
Method in brief: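 Viability counter screen using VM7Luc4E2 (full-length ER-alpha, four ERE-luciferase). The cells were treated with compounds alongside ICI-182,780 10.0nM for 22hr, and live-cell protease fluorescence was quantified with CellTiter-Fluor.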

[9] = biological target: Progesterone receptor (Homo sapiens) (UniProt P06401); experiment: qHTS assay to identify small molecule agonists of the progesterone receptor (PR) signaling pathway (AID 1346784; calls by dose curve; also: nearly all actives have a fitted effect of over 30% in size)
Progesterone receptor (Homo sapiens), sequence (P06401 whole entry, looked up): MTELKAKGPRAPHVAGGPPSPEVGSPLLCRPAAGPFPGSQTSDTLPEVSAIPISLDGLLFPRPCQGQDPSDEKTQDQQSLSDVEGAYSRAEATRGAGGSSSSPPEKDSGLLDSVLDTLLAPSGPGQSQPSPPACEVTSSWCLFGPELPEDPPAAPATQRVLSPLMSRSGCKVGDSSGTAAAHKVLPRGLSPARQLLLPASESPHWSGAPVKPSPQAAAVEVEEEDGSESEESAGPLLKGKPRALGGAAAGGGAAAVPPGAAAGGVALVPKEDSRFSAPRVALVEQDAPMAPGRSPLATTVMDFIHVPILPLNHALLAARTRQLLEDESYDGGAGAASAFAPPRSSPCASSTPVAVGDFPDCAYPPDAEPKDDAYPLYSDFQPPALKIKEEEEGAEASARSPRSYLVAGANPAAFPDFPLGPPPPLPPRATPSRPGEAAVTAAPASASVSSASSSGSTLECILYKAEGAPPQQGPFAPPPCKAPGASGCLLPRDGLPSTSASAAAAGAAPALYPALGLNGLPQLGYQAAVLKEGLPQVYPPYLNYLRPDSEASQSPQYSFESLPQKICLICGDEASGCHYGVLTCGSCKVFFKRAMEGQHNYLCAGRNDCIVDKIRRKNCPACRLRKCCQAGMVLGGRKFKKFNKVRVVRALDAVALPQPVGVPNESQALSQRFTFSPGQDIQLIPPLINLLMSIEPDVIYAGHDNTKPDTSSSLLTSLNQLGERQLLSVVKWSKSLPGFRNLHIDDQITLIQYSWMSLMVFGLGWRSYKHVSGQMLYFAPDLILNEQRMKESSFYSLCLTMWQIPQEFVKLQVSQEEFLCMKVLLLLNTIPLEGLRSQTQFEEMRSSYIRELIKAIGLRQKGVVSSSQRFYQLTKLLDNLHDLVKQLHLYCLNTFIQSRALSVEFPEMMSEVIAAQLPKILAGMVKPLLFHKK
Method in brief: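 Seed PR-UAS-bla HEK 293T cells (2% charcoal-stripped FBS), incubate 6 hr at 37C; add compounds in DMSO, 16 hr at 37C; add LiveBLAzer B/G substrate, 2 hr RT; read fluorescence intensity.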

[10] = biological target: Progesterone receptor (Homo sapiens) (UniProt P06401); experiment: qHTS assay to identify small molecule antagonists of the progesterone receptor (PR) signaling pathway (AID 1346795; active = well fitted inhibition curve with a large enough effect in the signal ratio in the repeat runs, not every such curve was filed as active; the % refers to the signal ratio)
Method in brief: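 Screening used a GripTite HEK293T line with PR-responsive UAS-beta-lactamase. Cells were challenged with compound in the presence of 1 nM R5020 final for 16 hr at 37C; B/G FRET substrate, 2 hr room temperature, fluorescence.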

[11] = qHTS assay to identify small molecule antagonists of the progesterone receptor (PR) signaling pathway - cell viability counter screen (AID 1346798); also: series mostly up to about 92 µM; nearly all actives have a fitted effect of over 50% in size
Method in brief: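 Measures cytotoxicity in parallel with the PR antagonist reporter read: HEK293T PR-UAS-bla cells get compound and R5020 for 16 hr, and remaining viable cells are quantified by CellTiter-Glo luminescence.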

[12] = qHTS assay to identify small molecule agonists of the progesterone receptor (PR) signaling pathway - cell viability counter screen (AID 1346799; calls by dose curve; also: nearly all actives have a fitted effect of over 45% in size)
Method in brief: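 Using the same plates as the PR reporter screen, HEK293T PR-UAS-bla cells received compounds for 16 hr at 37C and were then lysed with CellTiter-Glo; luminescence was read 30 min later at room temperature.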

[13] = qHTS assay to identify small molecule antagonists of the TGF-beta/Smad signaling pathway - cell viability counter screen (AID 1346824); also: nearly all actives have a fitted effect of over 50% in size
Method in brief: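 SBE-bla HEK 293T cells, incubated overnight, then compound plus 0.25 ng/mL TGF-beta1 (stock added) for 5 hr at 37 C. Viability was read in the same wells by CellTiter-Glo luminescence after 30 min at room temperature.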

[14] = qHTS assay to identify small molecule agonists of the TGF-beta/Smad signaling pathway (AID 1346859; active = well fitted activation curve with a large enough effect in the signal ratio in the repeat runs, not every such curve was filed as active; the % refers to the signal ratio; also: series mostly up to about 77 µM)
Method in brief: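 Beta-lactamase reporter activity downstream of Smad binding elements was measured in stably transfected HEK 293T cells; compounds were incubated for 5 hr, substrate for 2 hr at room temperature.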

[15] = qHTS assay to identify small molecule antagonists of the sonic hedgehog signaling (Shh) pathway (AID 1259369; calls by dose curve; also: nearly all actives have a fitted effect of over 45% in size)
Method in brief: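 For antagonist detection, the reporter line received test compounds together with conditioned medium, incubated 24hr at 37 C, 5% CO2, then luminescence was recorded following 30min room-temperature luciferase reagent incubation.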

[16] = biological target: Estrogen receptor (Homo sapiens) (UniProt P03372); experiment: qHTS assay to identify small molecule agonists of the estrogen receptor alpha (ER-alpha) signaling pathway in the presence of an antagonist (AID 1259383; calls by dose curve; also: top concentration of the series differs between compounds; nearly all actives have a fitted effect of over 15% in size)
Estrogen receptor (Homo sapiens), sequence (P03372 whole entry, looked up): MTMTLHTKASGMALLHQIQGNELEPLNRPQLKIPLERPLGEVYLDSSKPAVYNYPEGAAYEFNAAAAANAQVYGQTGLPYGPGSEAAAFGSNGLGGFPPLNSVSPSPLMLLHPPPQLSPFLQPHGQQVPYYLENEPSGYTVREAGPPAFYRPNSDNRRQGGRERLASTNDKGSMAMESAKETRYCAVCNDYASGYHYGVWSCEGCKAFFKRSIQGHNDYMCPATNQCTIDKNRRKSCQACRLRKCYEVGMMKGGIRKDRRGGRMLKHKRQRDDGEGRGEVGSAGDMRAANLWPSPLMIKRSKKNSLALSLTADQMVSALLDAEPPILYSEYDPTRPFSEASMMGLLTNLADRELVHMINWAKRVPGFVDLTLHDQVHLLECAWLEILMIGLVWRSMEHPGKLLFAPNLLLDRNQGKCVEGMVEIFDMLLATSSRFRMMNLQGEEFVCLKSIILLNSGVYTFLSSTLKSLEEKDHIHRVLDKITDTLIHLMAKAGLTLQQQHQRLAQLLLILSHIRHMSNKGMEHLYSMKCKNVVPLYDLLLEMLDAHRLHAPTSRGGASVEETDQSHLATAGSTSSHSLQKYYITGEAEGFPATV
Method in brief: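 Stably transfected VM7Luc4E2 reporter cells, kept 5 days in charcoal-stripped serum, received ICI-182,780 at 10.0nM final before compound addition. Following 22hr incubation at 37C and 5% CO2, luciferase signal was read by luminescence.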

[17] = qHTS assay to identify small molecule agonists of the TGF-beta/Smad signaling pathway - cell viability counter screen (AID 1346829); also: top concentration of the series differs between compounds; nearly all actives have a fitted effect of over 45% in size
Method in brief: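 Luminescence from CellTiter-Glo, read after a 30 min room-temperature incubation, gives cell viability of SBE-bla HEK 293T cells treated 5 hr with compounds at 37 C.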

[18] = biological target: Thyrotropin-releasing hormone receptor (Homo sapiens) (UniProt P34981); experiment: qHTS assay to identify small molecule antagonists of the thyrotropin-releasing hormone receptor (TRHR) signaling pathway (AID 1346877; active = well fitted inhibition curve with a large enough effect in the repeat runs, not every such curve was filed as active; also: series mostly up to about 51 µM)
Thyrotropin-releasing hormone receptor (Homo sapiens), sequence (P34981 whole entry, looked up): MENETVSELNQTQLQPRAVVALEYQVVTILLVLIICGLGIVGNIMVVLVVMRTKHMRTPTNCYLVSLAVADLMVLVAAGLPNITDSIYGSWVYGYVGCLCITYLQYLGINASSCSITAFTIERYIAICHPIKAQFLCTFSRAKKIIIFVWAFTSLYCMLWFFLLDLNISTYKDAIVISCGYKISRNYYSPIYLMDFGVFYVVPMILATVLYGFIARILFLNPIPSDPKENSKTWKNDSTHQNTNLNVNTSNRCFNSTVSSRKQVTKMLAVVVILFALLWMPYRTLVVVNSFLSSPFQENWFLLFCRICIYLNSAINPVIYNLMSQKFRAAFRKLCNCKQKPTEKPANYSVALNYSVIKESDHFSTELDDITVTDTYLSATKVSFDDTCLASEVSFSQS
Method in brief: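 Following an 18 h incubation at 37 °C and a 2 h calcium dye load, TRHR-HEK293 cells were exposed to compound (5 min, room temperature) and challenged with TRH, 1 nM final.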

[19] = biological target: Thyrotropin-releasing hormone receptor (Homo sapiens) (UniProt P34981); experiment: qHTS assay to identify small molecule agonists of the thyrotropin-releasing hormone receptor (TRHR) signaling pathway (AID 1346891; calls by dose curve;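 also: HEK293 cells expressing TRHR with calcium dye readout; series mostly up to about 58 µM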)
Method in brief: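 Overnight-plated (18 h, 37 °C, 5% CO2) TRHR-Hek293 cells; 2 h calcium dye at 37 °C; compound in DMSO; 3-min kinetic fluorescence read.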

Measured: Potency

C[C@@H]1CCC[C@H](C)N1
not listed: [15] | [16] | [17] | [18] | [19]
inactive: all other assays above

Cc1ccnc(NS(=O)(=O)c2ccc(N)cc2)n1
not listed: [1] | [2] | [3] | [18] | [19]
inactive: all other assays above

CC(C)(C)OC(=O)c1cccc(N)c1
not listed: [9] | [10] | [15] | [16]
inactive: all other assays above
